molecular target: T1, VCPIP1 (UniProt Q96JH7); experiment: log2 ratio of Biotin-Ahx-Ub-VS probe labelling (fragment/DMSO); higher = less target engagement (more negative = stronger competition), active = hit call of the paper (q ≤ 0.05, log2 ratio ≤ -1); conditions: compound concentration: 200 uM; treatment time: 3 h
T1 sequence (whole entry): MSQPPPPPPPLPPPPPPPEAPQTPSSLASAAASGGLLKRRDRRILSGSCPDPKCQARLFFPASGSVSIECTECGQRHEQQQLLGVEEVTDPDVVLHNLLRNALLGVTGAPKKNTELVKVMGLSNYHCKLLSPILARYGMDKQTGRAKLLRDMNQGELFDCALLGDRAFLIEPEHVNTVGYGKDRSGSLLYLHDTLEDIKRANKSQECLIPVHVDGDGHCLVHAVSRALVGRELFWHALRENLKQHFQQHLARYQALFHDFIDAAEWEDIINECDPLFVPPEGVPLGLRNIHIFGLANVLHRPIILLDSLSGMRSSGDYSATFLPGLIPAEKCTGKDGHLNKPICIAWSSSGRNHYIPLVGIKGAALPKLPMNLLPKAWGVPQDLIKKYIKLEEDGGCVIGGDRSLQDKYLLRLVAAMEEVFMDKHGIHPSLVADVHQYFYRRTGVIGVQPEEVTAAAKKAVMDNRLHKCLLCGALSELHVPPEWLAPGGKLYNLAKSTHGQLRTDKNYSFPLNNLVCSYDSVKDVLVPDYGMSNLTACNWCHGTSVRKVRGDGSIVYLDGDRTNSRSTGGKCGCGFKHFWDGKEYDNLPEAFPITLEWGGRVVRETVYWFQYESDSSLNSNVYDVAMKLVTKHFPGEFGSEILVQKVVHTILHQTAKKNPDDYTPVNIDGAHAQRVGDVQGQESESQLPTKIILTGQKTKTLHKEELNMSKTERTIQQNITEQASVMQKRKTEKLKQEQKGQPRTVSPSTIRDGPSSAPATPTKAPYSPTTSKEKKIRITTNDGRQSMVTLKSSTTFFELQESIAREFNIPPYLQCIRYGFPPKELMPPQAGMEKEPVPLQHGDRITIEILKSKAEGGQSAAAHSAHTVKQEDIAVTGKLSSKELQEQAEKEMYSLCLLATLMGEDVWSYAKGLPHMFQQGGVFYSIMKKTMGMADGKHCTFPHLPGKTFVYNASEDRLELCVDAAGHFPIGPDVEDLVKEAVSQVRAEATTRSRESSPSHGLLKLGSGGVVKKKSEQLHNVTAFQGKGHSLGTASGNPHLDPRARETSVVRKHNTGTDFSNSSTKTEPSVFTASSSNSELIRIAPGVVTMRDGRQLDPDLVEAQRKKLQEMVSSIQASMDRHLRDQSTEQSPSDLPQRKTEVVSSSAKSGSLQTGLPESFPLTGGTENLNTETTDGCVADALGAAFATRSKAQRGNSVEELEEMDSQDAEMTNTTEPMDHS
Method: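 Competitive ABPP in HEK293T cell lysate. Lysates were treated with each chloroacetamide fragment at 200 µM for 3 h, then with Biotin-Ahx-Ub-VS (0.5 µM, 1 h), NeutrAvidin-enriched and analysed by diaPASEF LC-MS/MS. Protein LFQ was median-normalised; average log2 ratio is fragment/DMSO from an unpaired t-test (n=3 treated, n=44 DMSO). Hits: q ≤ 0.05, log2 ratio ≤ -1, unique peptides ≥ 2.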

Structure (SMILES) | log2 ratio of Biotin-Ahx-Ub-VS probe labelling
Cc1ccc(N2CCC(NC(=O)CCl)C2=O)cc1 (stereo not given) | -2.9 (active)
O=C(CCl)Nc1ccc(F)cc1F | -0.736 (inactive)
O=C(CCl)NC1CCN(C(=O)C2CCCCC2)CC1 | -0.826 (inactive)
O=C(CCl)NCCc1cccc2ccccc12 | -1.04 (active)
O=C(CCl)N1CCCN(C(=O)c2ccc(Cl)cc2)CC1 | -0.589 (inactive)
O=C(CCl)Nc1ccccc1C(F)(F)F | -0.635 (inactive)
CN(Cc1nc2ccccc2[nH]1)C(=O)CCl.Cl | -0.467 (inactive)
O=C(CCl)Nc1cccc(NC(=O)c2ccccc2)c1 | -2.42 (active)
Cc1noc(C)c1CNC(=O)CCl | -1.8 (active)
O=C(CCl)NCc1noc(C2CC2)n1 | -0.61 (inactive)
O=C(CCl)N1CCC(=C(F)CO)C1 | -0.129 (inactive)
Cl.O=C(CCl)NCc1ccnc(Oc2ccccc2F)c1 | -2.73 (active)
O=C(CCl)NCC(=O)N1CCCC1 | -0.323 (inactive)
O=C(CCl)Nc1nnc(CC(F)(F)F)o1 | -0.723 (inactive)
Cc1nc(CN2CCN(C(=O)CCl)CC2)cs1 | -0.304 (inactive)
O=C(CCl)N1CCOC2(CCC2)C1 | -0.0688 (inactive)
Cc1ccc(N(C(=O)CCl)C2C=CS(=O)(=O)C2)cc1 (stereo not given) | -0.0885 (inactive)
O=C(CCl)Nc1cc(Cl)ccc1-n1cncn1 | -1.26 (active)
CC(NC(=O)CCl)c1ccc2[nH]ncc2c1 (stereo not given) | -2.26 (active)
Cl.O=C(CCl)NCCc1ncc(F)cc1F | -1.69 (active)

Structure (SMILES) | log2 ratio of Biotin-Ahx-Ub-VS probe labelling
CC(O)CC1CCN(C(=O)CCl)CC1 (stereo not given) | -0.106 (inactive)
CS(=O)(=O)c1ccc(NC(=O)CCl)cc1 | -1.23 (active)
O=C(CCl)N1CCC(S(=O)(=O)c2ccc(F)cc2)CC1 | -0.527 (inactive)
Cl.Cn1nccc1C(NC(=O)CCl)c1ccccc1 (stereo not given) | -1.2 (active)
Cc1ccc(C(=O)NCCNC(=O)CCl)cc1 | -2.4 (active)
O=C(CCl)NCCC1COCCO1 (stereo not given) | -0.791 (inactive)
Cc1c(NC(=O)CCl)c(=O)n(-c2ccccc2)n1C | -0.255 (inactive)
O=C(CCl)N1CCc2[nH]c3ccccc3c2C1 | -2.89 (active)
Cc1c(C#N)c(NC(=O)CCl)n(Cc2ccco2)c1C | -2.32 (active)
CCCn1nccc1NC(=O)CCl | -0.41 (inactive)
O=C(CN1CCN(C(=O)CCl)CC1)Nc1cccc(F)c1 | -0.698 (inactive)
Cc1cc(Cl)ccc1NC(=O)CCl | -0.193 (inactive)
O=C(CCl)N1CCOCCC1c1ccccc1 (stereo not given) | -0.265 (inactive)
CN(CCC(O)c1ccc(Br)cc1)C(=O)CCl (stereo not given) | -2.63 (active)
CC(=O)C1CCCCN1C(=O)CCl (stereo not given) | -0.0774 (inactive)
Cn1cc(CN(Cc2ccc(Cl)cc2)C(=O)CCl)cn1 | -0.623 (inactive)
O=C(CCl)NCc1cccc(F)c1 | -1.16 (active)
Cl.Cn1ncc2c1CC(NC(=O)CCl)CC2 (stereo not given) | -0.665 (inactive)
C[C@@H](NC(=O)CCl)c1cccc(C#N)c1 | -0.466 (inactive)
Cc1ccn2cc(CNC(=O)CCl)nc2c1.Cl | -0.598 (inactive)

Source: the supplement of paper PMC11732987, “Enantioselective OTUD7B fragment discovery through chemoproteomics screening and high-throughput optimisation” (Communications Chemistry, 2025)
